Source: PubChem (PCMD)
FXIIa single: blocks human coagulation factor XIIa activity | P00748 | purified human FXIIa, AMC substrate fluorescence, 2 h | inhibition, % at 10 µM | hit rate 0.2% among 33,000 | AID 701; in the data active means inhibition above about 30%;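 further: 0% = enzyme with vehicle only and 100% = no enzyme blank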
Target sequence (P00748 20-372 limits assumed): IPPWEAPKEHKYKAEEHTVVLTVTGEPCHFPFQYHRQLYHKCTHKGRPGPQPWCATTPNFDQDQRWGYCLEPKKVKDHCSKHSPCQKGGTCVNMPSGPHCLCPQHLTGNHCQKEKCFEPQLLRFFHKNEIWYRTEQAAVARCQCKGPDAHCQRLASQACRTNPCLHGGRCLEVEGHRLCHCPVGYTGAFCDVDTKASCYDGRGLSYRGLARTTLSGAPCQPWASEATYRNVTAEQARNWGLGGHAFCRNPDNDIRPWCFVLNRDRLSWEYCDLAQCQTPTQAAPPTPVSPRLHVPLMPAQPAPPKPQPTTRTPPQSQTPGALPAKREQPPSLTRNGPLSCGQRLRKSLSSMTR
Target sequence (P00748 373-615 limits assumed): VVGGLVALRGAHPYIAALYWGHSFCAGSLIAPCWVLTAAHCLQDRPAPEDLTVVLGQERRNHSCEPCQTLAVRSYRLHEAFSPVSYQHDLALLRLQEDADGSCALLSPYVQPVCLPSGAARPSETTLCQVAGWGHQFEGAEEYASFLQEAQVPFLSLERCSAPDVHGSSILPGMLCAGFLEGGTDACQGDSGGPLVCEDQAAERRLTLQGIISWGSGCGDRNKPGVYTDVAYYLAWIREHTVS
FXIa single inh: blocks human coagulation factor XIa activity. P03951. purified human FXIa, fluorogenic AMC substrate cleavage. inhibition, % at 10 µM. hit rate 0.3% among 33,000;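 active means inhibition above 40% in the primary screen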;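 further: 0% = enzyme without compound and 100% = blank wells lacking enzyme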
Active calls of the source: *. In the library only some 0.33% were active in any assay of this set; here they are far more common.

SMILES | FXIIa single | FXIa single inh
O=C(CNC(=O)c1ccc(Cl)cc1Cl)NCCCn1ccnc1 | -4 | -2
O=C(NCc1ccccc1)C1CCCN(S(=O)(=O)c2cccc3nonc23)C1 (stereo not given) | 9 | 61*
Cc1cc(NC(=O)C(C)C)ncc1NC(=O)Cc1ccccc1 | 38* | 1
O=C(Oc1cccc(-n2cnnn2)c1)c1ccco1 | 47* | 45*
CCOc1ccc(S(=O)(=O)Nc2ccccn2)c2ccccc12 | 0 | -6
CC1(C(=O)NC2CCCCCCC2)CCC(=O)N1Cc1cccs1 (stereo not given) | 2 | 7
CC(C)c1nc2ccc(NC(=O)C3CCCCC3)cc2[nH]1 | -16 | 104*
COc1cccc(NC(=O)C(NCC2CCCCC2)c2ccccc2)c1 (stereo not given) | 3 | -1
CC12CC(c3ccccc3O1)N(C(=O)c1ccco1)C(=S)N2c1ccc(F)cc1 (stereo not given) | 5 | 6
COc1ccc(OCCSc2ncn[nH]2)cc1 | -15 | 43*
COC(=O)c1ccc(COc2ccc3c4c(c(=O)oc3c2)CCC4)o1 | 6 | -2
O=C(NCc1ccc2c(c1)OCO2)C1CCCN(S(=O)(=O)c2cccc3nonc23)C1 (stereo not given) | 3 | 8
CC1CCc2c(C(=O)Oc3cccc(-n4cnnn4)c3)csc2C1 (stereo not given) | 9 | 0
CCCN(CCC)C(C(=O)Nc1cccc(OC)c1)c1ccccc1 (stereo not given) | -18 | 105*
COC(=O)c1ccc(NC(=O)c2ccccc2SC)cc1 | 7 | 1
Cc1nn(CC(=O)NCc2cccc3ccccc23)c(=O)c2ccccc12 | 7 | -12
